# Tested on: Plasmodium falciparum
# Assay: GSK_TCMDC: Inhibition of Plasmodium falciparum 3D7 in whole red blood cells, using parasite LDH activity as an index of growth. Test compounds present at 2uM
# Type: functional
row,Compound,Inhibition [%]
1,COc1cc2c(Nc3ccc(NC(=O)c4ccccc4)cc3)ncnc2cc1OCCCN1CCOCC1,99
2,CC(Cc1ccc(NC(=O)c2ccc(CC(C)NCc3ccc(Cl)cc3)cc2)cc1)NCCc1cccc(Cl)c1 (stereo not given),100
3,CCCCCCCNCc1c(O)ccc2c(CNCCCCCCC)c(O)ccc12.Cl,100
4,O=C(NCCCCCN1CCC(c2c[nH]c3ccccc23)CC1)c1ccc(-c2ccccc2)nc1,87
5,CCOC(=O)C(C)(C)Oc1ccc(CN(Cc2ccc(CC(C)C)cc2)C(=O)Nc2ccc(F)cc2F)c(OC)c1,97
6,Cc1cc(N[C@@H](Cc2ccccc2)C(=O)NC2CCCC2)nc(Nc2ccccc2)n1.O=C(O)C(F)(F)F,100
7,O=C(Nc1ccc(OC2CCN(Cc3ccsc3)C2)c(Cl)c1)c1ccc(F)cc1.O=C(O)C(F)(F)F (stereo not given),89
8,CCN(CC)CCN(Cc1ccc(-c2ccc(C(F)(F)F)cc2)cc1)C(=O)Cn1c(/C=C/c2ccco2)nc(=O)c2ccccc21.O=C(O)C(O)C(O)C(=O)O,94
9,O=C(O)C(F)(F)F.c1ccc(CCNCc2cccc(-c3ccc(CNc4ccc5ncccc5c4)cc3)c2)cc1,93
10,Clc1ccc(Nc2nc3nonc3nc2Nc2ccc(Cl)c(Cl)c2)cc1,99
11,Cc1cccc2nc(-c3ccc(-c4ccc(CNCc5cnn(-c6ccccc6)n5)cc4)s3)[nH]c12.O=C(O)C(F)(F)F,97
12,FC(F)(F)c1cccc(Nc2nc3ccccc3nc2Nc2cccc(C(F)(F)F)c2)c1,100
13,COc1cc2nc(N3CCN(C(=O)c4c(Cl)nsc4-c4ccccc4Cl)CC3)nc(N)c2cc1OC.O=C(O)C(F)(F)F,100
14,COc1ccc2nccc([C@@H](O)CN3CCC(NC(=O)c4ccc5nc(-n6cccc6)sc5c4)CC3)c2c1,90
15,FC(F)(F)c1ccc2[nH]c(-c3cccc(-c4ccc(CNCC5CCCO5)cc4)c3)nc2c1.O=C(O)C(F)(F)F (stereo not given),99
16,COCCNCc1cccc(-c2ccc3c(Nc4ccc(Oc5ccccc5)cc4)ccnc3c2)c1,100
17,COc1ccc(NC(=O)c2cn(-c3ccc(C(C)(C)C)cc3)nc2C)cc1N1CCN(C)CC1,96
18,COC(=O)Cn1c2ccccc2c2c(N)c(C(=O)OC)c(C)nc21,93
19,O=C(Nc1ccc(C(F)(F)F)cc1)NC1CCN(c2ccnc3cc(Cl)ccc23)C1.O=C(O)C(F)(F)F (stereo not given),100
20,OC(CNCc1cccc(Oc2ccc(Cl)cc2)c1)c1cccc(C(F)(F)F)c1 (stereo not given),94
21,CCNc1cc(C(=O)N[C@@H](Cc2ccccc2)[C@H](O)CNC(C)Cc2cccc(Cl)c2)cc(N2CCCCS2(=O)=O)c1.Cl (stereo not given in full),98
22,CC1CCCCC1N(C)C1CCN(CCCNC(=O)C=Cc2ccccc2Cl)CC1 (stereo not given),100
23,CC1(C)N=C(N)N=C(N)N1c1ccc(Cl)c(Cl)c1.Cl,95
24,CCOC(=O)c1ccc(NC(=O)N(Cc2ccc(-c3cccc(CN4CCNCC4)c3)cc2)C2CCN(Cc3ccccc3)CC2)cc1.O=C(O)C(F)(F)F,100
25,CCCN(CC)CCOC(=O)c1ccccc1,99
26,CCCCCNC(=N)c1ccc(OCCCCCOc2ccc(C(=N)NCCCCC)cc2)cc1.Cl,99

# Tested on: Plasmodium falciparum
# Assay: GSK_TCMDC: Inhibition of Plasmodium falciparum Dd2 in whole red blood cells, using parasite LDH activity as an index of growth. Test compounds present at 2uM
# Type: functional
row,Compound,Inhibition [%]
1,COc1ccc(-c2cccc(NC(=O)c3cccc(C#N)c3)c2)cc1CNC(C)C.O=C(O)C(F)(F)F,51
2,O=C(O)C(F)(F)F.O=S(=O)(c1ccccc1)n1ccc2cc(Nc3ncnc4cc(C#C[C@H]5CCCN5)sc34)ccc21,56
3,O=C(O)c1cccc2c(-c3ccncc3)cccc12,1
4,CCN(CC)CCNC(=O)/C(=C/C=C/c1cc2cc(Cl)c(Cl)cc2[nH]1)OC,31
5,Cc1cc(-c2cccc(CNC3CCN(C)CC3)c2)ccc1S(=O)(=O)NC1CCC1.O=C(O)C(F)(F)F,96
6,CS(=O)(=O)CCNCc1cccc(-c2ccc3c(Nc4ccc(Oc5ccccc5)cc4)ccnc3c2)c1,96
7,CS(=O)(=O)c1ccc2c(c1)CCN(CCC1CCC(NC(=O)C(=Cc3cccc(C#N)c3)c3ccc(-c4ccccc4)cc3)CC1)CC2 (stereo not given),13
8,COc1cccc2cc(C(=O)N[C@@H](CC(C)C)C(=O)N[C@H](C=NNC(=O)OC(C)(C)C)CC(C)C)oc12,57
9,CCN(CC)CCN(CCN(CC)CC)c1ccc2c(c1)Sc1c(Cl)ccc(Cl)c1S2.Cl,94
10,COc1ccc2nccc([C@@H](O)CN3CCC(NCc4cc5ccccc5nn4)CC3)c2c1.O=C(O)C(=O)O,16
11,O=C(/C=C/c1ccc(CNCCN2CCOCC2)cc1)NCCc1ccccc1,3
12,COc1cc(-n2cnc3cc(-c4ccc([N+](=O)[O-])cc4)sc3c2=O)ccc1OCCN1CCCC1.O=C(O)C(F)(F)F,79
13,COc1ccc2ncc(F)c(CCN3CC[C@H](NC(=O)c4ccc5c(n4)NC(=O)CS5)[C@H](O)C3)c2n1.Cl,88
14,COc1cc2c(Nc3ccc(NC(=O)c4ccccc4)cc3)ncnc2cc1OCCCN1CCOCC1,93
15,CC(Cc1ccc(NC(=O)c2ccc(CC(C)NCc3ccc(Cl)cc3)cc2)cc1)NCCc1cccc(Cl)c1 (stereo not given),75
16,CCCCCCCNCc1c(O)ccc2c(CNCCCCCCC)c(O)ccc12.Cl,99
17,O=C(NCCCCCN1CCC(c2c[nH]c3ccccc23)CC1)c1ccc(-c2ccccc2)nc1,13
18,CCOC(=O)C(C)(C)Oc1ccc(CN(Cc2ccc(CC(C)C)cc2)C(=O)Nc2ccc(F)cc2F)c(OC)c1,96
19,Cc1cc(N[C@@H](Cc2ccccc2)C(=O)NC2CCCC2)nc(Nc2ccccc2)n1.O=C(O)C(F)(F)F,82
20,O=C(Nc1ccc(OC2CCN(Cc3ccsc3)C2)c(Cl)c1)c1ccc(F)cc1.O=C(O)C(F)(F)F (stereo not given),73

row,Compound,Inhibition [%]
1,CCN(CC)CCN(Cc1ccc(-c2ccc(C(F)(F)F)cc2)cc1)C(=O)Cn1c(/C=C/c2ccco2)nc(=O)c2ccccc21.O=C(O)C(O)C(O)C(=O)O,86
2,O=C(O)C(F)(F)F.c1ccc(CCNCc2cccc(-c3ccc(CNc4ccc5ncccc5c4)cc3)c2)cc1,27
3,Clc1ccc(Nc2nc3nonc3nc2Nc2ccc(Cl)c(Cl)c2)cc1,92
4,Cc1cccc2nc(-c3ccc(-c4ccc(CNCc5cnn(-c6ccccc6)n5)cc4)s3)[nH]c12.O=C(O)C(F)(F)F,48
5,FC(F)(F)c1cccc(Nc2nc3ccccc3nc2Nc2cccc(C(F)(F)F)c2)c1,100
6,COc1cc2nc(N3CCN(C(=O)c4c(Cl)nsc4-c4ccccc4Cl)CC3)nc(N)c2cc1OC.O=C(O)C(F)(F)F,100
7,COc1ccc2nccc([C@@H](O)CN3CCC(NC(=O)c4ccc5nc(-n6cccc6)sc5c4)CC3)c2c1,40
8,FC(F)(F)c1ccc2[nH]c(-c3cccc(-c4ccc(CNCC5CCCO5)cc4)c3)nc2c1.O=C(O)C(F)(F)F (stereo not given),99
9,COCCNCc1cccc(-c2ccc3c(Nc4ccc(Oc5ccccc5)cc4)ccnc3c2)c1,99
10,COc1ccc(NC(=O)c2cn(-c3ccc(C(C)(C)C)cc3)nc2C)cc1N1CCN(C)CC1,71
11,COC(=O)Cn1c2ccccc2c2c(N)c(C(=O)OC)c(C)nc21,1
12,O=C(Nc1ccc(C(F)(F)F)cc1)NC1CCN(c2ccnc3cc(Cl)ccc23)C1.O=C(O)C(F)(F)F (stereo not given),99
13,OC(CNCc1cccc(Oc2ccc(Cl)cc2)c1)c1cccc(C(F)(F)F)c1 (stereo not given),78
14,CCNc1cc(C(=O)N[C@@H](Cc2ccccc2)[C@H](O)CNC(C)Cc2cccc(Cl)c2)cc(N2CCCCS2(=O)=O)c1.Cl (stereo not given in full),77
15,CC1CCCCC1N(C)C1CCN(CCCNC(=O)C=Cc2ccccc2Cl)CC1 (stereo not given),14
16,CC1(C)N=C(N)N=C(N)N1c1ccc(Cl)c(Cl)c1.Cl,56
17,CCOC(=O)c1ccc(NC(=O)N(Cc2ccc(-c3cccc(CN4CCNCC4)c3)cc2)C2CCN(Cc3ccccc3)CC2)cc1.O=C(O)C(F)(F)F,55
18,CCCN(CC)CCOC(=O)c1ccccc1,1
19,CCCCCNC(=N)c1ccc(OCCCCCOc2ccc(C(=N)NCCCCC)cc2)cc1.Cl,98
